15 compounds from PubChem BioAssay AID1726 (National Center for Advancing Translational Sciences (NCATS), 2009) can be followed below.

Results filed as inconclusive are left out. Unmarked numbers belong to inactive results. Calls of active or inactive are those of the source. Calls come from the whole dose curve; as a rule, active = well fitted curve in the direction sought with a large enough effect; inconclusive = small, poorly fitted or top-dose-only effect, or effect the other way, or another doubt; inactive = no such curve, though single readings can be large or run the other way.

Epidermal growth factor receptor (Homo sapiens), sequence (P00533 whole entry T790M/L858R, looked up): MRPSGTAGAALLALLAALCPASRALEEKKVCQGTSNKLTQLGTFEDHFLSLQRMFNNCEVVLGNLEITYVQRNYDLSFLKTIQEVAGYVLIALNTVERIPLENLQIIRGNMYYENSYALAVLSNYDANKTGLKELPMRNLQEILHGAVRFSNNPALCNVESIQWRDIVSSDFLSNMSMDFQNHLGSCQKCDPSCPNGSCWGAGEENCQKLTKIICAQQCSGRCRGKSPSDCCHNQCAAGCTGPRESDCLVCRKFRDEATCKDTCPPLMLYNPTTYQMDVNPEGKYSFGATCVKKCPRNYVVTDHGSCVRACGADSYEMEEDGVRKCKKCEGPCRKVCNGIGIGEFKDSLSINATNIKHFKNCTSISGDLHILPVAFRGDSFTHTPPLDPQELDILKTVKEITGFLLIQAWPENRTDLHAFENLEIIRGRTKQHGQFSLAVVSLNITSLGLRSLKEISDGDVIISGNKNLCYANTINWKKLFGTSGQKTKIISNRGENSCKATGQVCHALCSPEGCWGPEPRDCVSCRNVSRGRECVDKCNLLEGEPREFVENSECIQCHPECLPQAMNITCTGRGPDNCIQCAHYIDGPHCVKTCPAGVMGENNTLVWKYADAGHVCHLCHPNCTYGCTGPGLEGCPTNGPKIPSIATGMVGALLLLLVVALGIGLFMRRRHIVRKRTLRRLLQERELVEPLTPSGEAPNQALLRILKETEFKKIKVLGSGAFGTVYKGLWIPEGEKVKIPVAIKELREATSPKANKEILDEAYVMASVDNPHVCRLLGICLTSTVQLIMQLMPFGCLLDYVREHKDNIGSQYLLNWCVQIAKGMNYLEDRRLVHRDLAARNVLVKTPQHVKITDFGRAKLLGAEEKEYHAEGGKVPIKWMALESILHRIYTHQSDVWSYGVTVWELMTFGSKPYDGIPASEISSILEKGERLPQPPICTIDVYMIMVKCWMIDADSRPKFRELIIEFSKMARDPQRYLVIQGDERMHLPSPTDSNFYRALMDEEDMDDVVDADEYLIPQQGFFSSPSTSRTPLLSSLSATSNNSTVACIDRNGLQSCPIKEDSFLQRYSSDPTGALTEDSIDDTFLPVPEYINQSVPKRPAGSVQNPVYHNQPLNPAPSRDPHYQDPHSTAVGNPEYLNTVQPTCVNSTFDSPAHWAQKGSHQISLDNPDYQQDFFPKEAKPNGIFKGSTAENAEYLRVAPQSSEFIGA

This assay has as its target Epidermal growth factor receptor (Homo sapiens) (UniProt P00533). The assay is described as follows: Assay for Inhibitors of the ERK Signaling Pathway using a Homogeneous Screening Assay: EGFR T790M/L858R Kinase Inhibition. The conditions noted are these: series mostly up to 65.8 µM; activity change, negative = inhibition: at the top concentration. From the text: qHTS Assay for Inhibitors of the ERK Signaling Pathway using a Homogeneous Screening Assay
NIH Chemical Genomics Center [NCGC]
NIH Molecular Libraries Screening Centers Network [MLSCN]
Assay Submitter (PI): Dr. Wei Zheng, NCGC/NIH
The Ras/extracellular-signal-regulated kinase (ERK) mitogen activated protein (MAP) kinase signaling pathway (ERK1/2 cascade) plays is a key role in transmitting signals from the cell surface to the nucleus (Nishida and Gotoh 1993; Chang and Karin, 2001). The cascade is initiated by the small G-protein Ras, which recruits Raf […], where activation occurs. Alternatively, this pathway can be activated by elevating intracellular cAMP.
Activation of the ERK pathway is essential in increased cell division and cell survival. Sustained and constitutive activation of the ERK pathway, however, has been linked to uncontrolled cell proliferation, increased cell survival, and tumor progression. Thus, the ERK has been as an attractive target for cancer chemotherapy in the past few years (Sebolt-Leopold and Herrera, 2004). Given its physiological and pathological importance, assessment of ERK phosphorylation has been broadly performed in both basic research and drug discovery. Most assays for the measurement of ERK phosphorylation use the antibody-based detection methods, such as western blot and ELISA. These assays require multiple reagent additions with cell wash steps and are not suitable for high-throughput screening.
The current cell-based ERK phosphorylation assay was performed using AlphaScreen platform. AlphaScreen is a two bead-based proximity-dependent chemical energy transfer luminescent assay platform. The assay reagents (ERK SureFire(TM) kit) were supplied from TGR BioSciences (Australia). In the presence of specific antibodies, phosphorylated ERK will bring "donor" and "acceptor" beads to a proximity range (<200 nm), and subsequently lead a chemical luminescent reaction upon exciting donor beads with 680 nm laser. To validate pathway hits from the cell-based assay, enzyme assays consisting of EGFR tyrosine kinase, Raf and MEK were used as a means of deciphering the enzymes of target for the prioritized group of compounds derived from the HEK-293 cell based assay. The compounds were tested against significant members of the ERK signaling pathway EGFR and EGFR mutants (EGFR L858R, EGFR T790M, and EGFR L858R T790M). In order to establish the specificity of the prioritized compounds for EGFR and EGFR mutants, the compounds were also assayed against other important ERK signaling pathway enzymes, c-RAF and MEK-1.
NCGC Assay Protocol Summary:
The HTRF kinase assay (components supplied as kit by Cisbio) was chosen for the EGFR and EGFR mutant enzyme assays that applied the time resolved fluorescence resonance energy transfer (TR-FRET) principle. A peptide substrate is labeled with a biotin that can bind to XL665 labeled streptavidin and the anti-phosphoresidue antibody is labeled with Eu+. Upon phosphorylation of the substrate, the antibody binds to phosphorylated substrate that enables TR-FRET detection in homogenous assay format.
An HTRF Kinease TK assay kit (Cisbio, Bedford, MA) was used to develop the EGFR and EGFR mutant assays (Harbert et al., 2008. Harbert C, Marshall J, Soh S, Steger K. Development of a HTRF Kinase Assay for Determination of Syk Activity. Current Chemical Genomics. 1: 20-26. 2008). EGFR and EGFR mutants were obtained from Invitrogen. The assay buffer was composed of 50 mM HEPES (pH 7.0), 5 mM MgCl2, 5mM DTT, 0.1 % NaN3, 0.1 % BSA and 0.1 mM orthovanadate.
The HTRF assays were preformed according to the HTRF Kinease TK kit. Optimization for each enzyme was preformed in 384 well format (data not included). All reagents were dispensed into 1536 well plates.
(1) Enzyme, […] EGFR at 3 nM final
(2) Compound, 22 nl, Library Compounds in 0.128 to 10 mM titration series or control
(3) Reagent, 1.5 ul 10 uM ATP and 0.25 uM substrate final
(4) Incubation for 30 min, Ambient conditions
[…]
`CNc1cccc2c1C(=O)c1ccccc1C2=O`: the “activity change, negative = inhibition” value was 21.5%.
For `CS(=O)(=O)CCNCc1nc(-c2ccc3ncnc(Nc4ccc(OCc5cccc(F)c5)c(Cl)c4)c3c2)cs1`, the “activity change, negative = inhibition” value was -1.71%.
Still for that read-out and setting: with `CCN(CC)CCC(=O)Nc1cccc2c1C(=O)c1ccccc1C2=O` the figure was -8.96% [at 21.9 µM].
`Cc1nc2ccccc2nc(=O)c1NNc1ccccc1`: the Potency was 3.16 µM (active).
Turning to `Cn1c(=O)[nH]c2nnc(-c3ccc(Cl)c(Cl)c3)nc2c1=O`, the “activity change, negative = inhibition” value was 3.61%.
`Cc1ccc(NNc2c(C)nc3ccccc3nc2=O)cc1`: the “activity change, negative = inhibition” value is 9.82% [at 21.9 µM].
Take `Fc1ccc(Nc2ncnc3sc4c(c23)CCC4)cc1F`: the “activity change, negative = inhibition” value is -14.1%.
Still for that read-out and setting: with `Cn1nc(-c2ccccn2)nc2c(=O)n(C)c(=O)nc1-2` the figure was 9.12% [at 21.9 µM]; with `Cn1nc(-c2ccc(Cl)cc2)nc2c(=O)n(C)c(=O)nc1-2`, 13.9% [at 21.9 µM].
Still for that read-out and setting: the value for `O=C1c2ccccc2C(=O)c2c(NCCCN(CCO)CCO)cccc21` was 27.1%; that for `COc1ccc(C(=O)c2ccc(Cl)c([N+](=O)[O-])c2)cc1` was 1.54%.
On to `N#C/C(=C(/N)Sc1ccc(N)cc1)c1ccccc1C(F)(F)F`, for which the Potency entry was “inactive”.
As for `O=C(Nc1nc(-c2ccccc2)cs1)c1ccc(N2CCOCC2)c([N+](=O)[O-])c1`, the “activity change, negative = inhibition” value was -1.3%.
With `CCn1c(=O)c2[nH]c(-c3ccccc3)nc2n(CC)c1=O`, the “activity change, negative = inhibition” value is -10.9% [at 21.9 µM].
For the compound `Cc1ccc2nc(=O)c(NNc3ccccc3)cnc2c1`, the Potency is 3.55 µM (active).
